Measurements: PubChem BioAssay (NCI)
Compounds without any hit were thinned out: in the full panel of roughly 83,000, 20% have a hit.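 Growth was measured after 48 h exposure to one concentration of compound in 96-well plates. Values under 10 count as active.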 Activity calls are given as the source filed them.

What was measured:
Test in all cases: NCI-60 one-dose screen, 48 h (100 = growth as untreated, 0 = no growth, -100 = all killed)
Settings in all cases: 10 µM unless noted
SR leukemia = test system: SR leukemia
RPMI-8226 leukemia = test system: RPMI-8226 leukemia
OVCAR-8 ovarian = test system: OVCAR-8 ovarian
OVCAR-5 ovarian = test system: OVCAR-5 ovarian
OVCAR-4 ovarian = test system: OVCAR-4 ovarian
SK-OV-3 ovarian = test system: SK-OV-3 ovarian
IGROV1 ovarian = test system: IGROV1 ovarian
OVCAR-3 ovarian = test system: OVCAR-3 ovarian
HS 578T breast = test system: HS 578T breast
NCI/ADR-RES ovarian = test system: NCI/ADR-RES ovarian
T-47D breast = test system: T-47D breast
BT-549 breast = test system: BT-549 breast
MDA-MB-435 melanoma = test system: MDA-MB-435 melanoma
SW-620 colon = test system: SW-620 colon
MCF7 breast = test system: MCF7 breast
HCT-116 colon = test system: HCT-116 colon
HCC-2998 colon = test system: HCC-2998 colon
KM12 colon = test system: KM12 colon
MDA-MB-468 breast = test system: MDA-MB-468 breast

Measured: growth

COc1ccc(/C=C/C(=O)c2ccc(OC)c(S(N)(=O)=O)c2)c(C(F)(F)F)c1
active: SR leukemia 0.801% | RPMI-8226 leukemia 3.98% | OVCAR-8 ovarian 6.69% | OVCAR-5 ovarian 3.65% | IGROV1 ovarian 1.64% | NCI/ADR-RES ovarian -31.4% | BT-549 breast -78.9% | SW-620 colon 7.45% | MCF7 breast 8.35% | HCT-116 colon -44.3% | HCC-2998 colon -95.4% | KM12 colon 6.97% | MDA-MB-468 breast 7.25%
inactive: OVCAR-4 ovarian 18.6% | SK-OV-3 ovarian 66.6% | OVCAR-3 ovarian 15.8% | HS 578T breast 49.3% | T-47D breast 29.3% | MDA-MB-435 melanoma 63.6%

COc1ccc2c(c1)C(Sc1ccc(Br)cc1)c1c(nc(N)c(C#N)c1N)O2 (configuration not stated)
inactive: SR leukemia 46.5% | RPMI-8226 leukemia 87.1% | OVCAR-8 ovarian 87% | OVCAR-5 ovarian 113% | OVCAR-4 ovarian 92.4% | SK-OV-3 ovarian 98.1% | IGROV1 ovarian 59.1% | OVCAR-3 ovarian 114% | HS 578T breast 88.8% | NCI/ADR-RES ovarian 86.5% | T-47D breast 80.3% | BT-549 breast 56.1% | MDA-MB-435 melanoma 88% | SW-620 colon 80.1% | MCF7 breast 61.9% | HCT-116 colon 75.1% | HCC-2998 colon 111% | KM12 colon 74.7% | MDA-MB-468 breast 97.1%

CC1=C(C)C(=O)C(N2CCSCC2)=CC1=O
inactive: SR leukemia 111% | RPMI-8226 leukemia 72.9% | OVCAR-8 ovarian 92.7% | OVCAR-5 ovarian 97.2% | OVCAR-4 ovarian 94.4% | SK-OV-3 ovarian 105% | IGROV1 ovarian 92.9% | OVCAR-3 ovarian 101% | HS 578T breast 103% | NCI/ADR-RES ovarian 93.7% | T-47D breast 105% | BT-549 breast 91% | MDA-MB-435 melanoma 112% | SW-620 colon 97.3% | MCF7 breast 99.6% | HCT-116 colon 93% | HCC-2998 colon 109% | KM12 colon 105% | MDA-MB-468 breast 60.4%

COc1ccc(-c2cc(-c3cc(C(C)C)c(O)cc3C)nn2-c2ccc(S(N)(=O)=O)cc2)cc1
active: SR leukemia 5.77% | OVCAR-3 ovarian 8.38% | NCI/ADR-RES ovarian -17.2% | BT-549 breast -3.73% | MDA-MB-435 melanoma -58.2% | KM12 colon 2.28% | MDA-MB-468 breast -15.9%
inactive: RPMI-8226 leukemia 16.5% | OVCAR-8 ovarian 24.5% | OVCAR-5 ovarian 65.8% | OVCAR-4 ovarian 64% | SK-OV-3 ovarian 60.5% | IGROV1 ovarian 85.8% | HS 578T breast 28.9% | T-47D breast 12.7% | SW-620 colon 28.2% | MCF7 breast 11% | HCT-116 colon 27.4% | HCC-2998 colon 45.9%

O=C1/C(=C/c2cnc(-c3ccccc3)s2)SC(=S)N1Cc1ccc2c(c1)OCO2
inactive: SR leukemia 67.5% | RPMI-8226 leukemia 110% | OVCAR-8 ovarian 67.6% | OVCAR-5 ovarian 99.4% | OVCAR-4 ovarian 77.5% | SK-OV-3 ovarian 35.6% | IGROV1 ovarian 64.2% | OVCAR-3 ovarian 97.6% | HS 578T breast 31.5% | NCI/ADR-RES ovarian 77.2% | T-47D breast 47.4% | BT-549 breast 69.2% | MDA-MB-435 melanoma 94.5% | SW-620 colon 102% | MCF7 breast 59.3% | HCT-116 colon 69.4% | HCC-2998 colon 102% | KM12 colon 99.7% | MDA-MB-468 breast 43.2%

O=C(/C=C1\C(=O)N(Cc2ccccc2)c2ccccc21)c1cc2ccccc2oc1=O
inactive: SR leukemia 22.5% | RPMI-8226 leukemia 98.8% | OVCAR-8 ovarian 98% | OVCAR-5 ovarian 116% | OVCAR-4 ovarian 84.5% | SK-OV-3 ovarian 109% | IGROV1 ovarian 67.4% | OVCAR-3 ovarian 38.6% | HS 578T breast 89.3% | NCI/ADR-RES ovarian 91.3% | T-47D breast 40.3% | BT-549 breast 97.1% | MDA-MB-435 melanoma 107% | SW-620 colon 24.2% | MCF7 breast 29.8% | HCT-116 colon 82.9% | HCC-2998 colon 113% | KM12 colon 91.2% | MDA-MB-468 breast 29.6%

Cc1oc(-c2ccccc2)nc1CN[C@@H]1C[C@@H]2C[C@H]([C@H]1C)C2(C)C
inactive: OVCAR-8 ovarian 82.6% | OVCAR-5 ovarian 30.7% | OVCAR-4 ovarian 74.5% | SK-OV-3 ovarian 73.5% | IGROV1 ovarian 37.6% | OVCAR-3 ovarian 84.4% | HS 578T breast 69.2% | BT-549 breast 39.3% | MDA-MB-435 melanoma 71.3% | SW-620 colon 22.8% | KM12 colon 64.3%
active: SR leukemia -6.32% | RPMI-8226 leukemia -3.45% | NCI/ADR-RES ovarian -38.1% | T-47D breast 0.388% | MCF7 breast -4.81% | HCT-116 colon 9.06% | HCC-2998 colon -75.6% | MDA-MB-468 breast -83.7%

CCCCNC(=S)Nc1ccc(OCc2nc3ccc(Cl)cc3[nH]2)cc1
active: SR leukemia 2.29% | RPMI-8226 leukemia -0.388% | MCF7 breast 6.29% | HCC-2998 colon 3.65% | MDA-MB-468 breast 3.25%
inactive: OVCAR-8 ovarian 38.7% | OVCAR-5 ovarian 28.2% | OVCAR-4 ovarian 21.5% | SK-OV-3 ovarian 75.4% | IGROV1 ovarian 12.9% | OVCAR-3 ovarian 13.6% | HS 578T breast 28.5% | NCI/ADR-RES ovarian 21.6% | T-47D breast 22.2% | BT-549 breast 31.7% | MDA-MB-435 melanoma 29.4% | SW-620 colon 21.8% | HCT-116 colon 11.2% | KM12 colon 29.3%

N#CC1=C(c2ccco2)Nc2c(c(-c3ccccc3)nn2-c2ccccc2)C12C(=O)Nc1ccc(Br)cc12 (configuration not stated)
inactive: SR leukemia 31.9% | RPMI-8226 leukemia 47.8% | OVCAR-8 ovarian 25% | OVCAR-5 ovarian 74.9% | OVCAR-4 ovarian 41.6% | SK-OV-3 ovarian 80% | IGROV1 ovarian 67% | OVCAR-3 ovarian 42.5% | NCI/ADR-RES ovarian 29.9% | T-47D breast 48.5% | BT-549 breast 70.4% | MDA-MB-435 melanoma 59.8% | SW-620 colon 46.3% | MCF7 breast 39.8% | HCC-2998 colon 91.8% | KM12 colon 66.4% | MDA-MB-468 breast 66.6%
active: HS 578T breast 6.01% | HCT-116 colon 5.08%

O=C(N/N=C/c1ccc(Br)o1)c1[nH]c2ccc(Br)cc2c1-c1ccccc1
active: SR leukemia 5.02% | OVCAR-8 ovarian -35.9% | OVCAR-5 ovarian -21.8% | OVCAR-4 ovarian -17.2% | IGROV1 ovarian 5.42% | OVCAR-3 ovarian -28.6% | HS 578T breast -4.62% | NCI/ADR-RES ovarian -41.6% | BT-549 breast -27.8% | MDA-MB-435 melanoma -29.1% | SW-620 colon 6.96% | MCF7 breast 0.0933% | HCT-116 colon -13.3% | HCC-2998 colon -7.57% | KM12 colon -1.58% | MDA-MB-468 breast 5.25%
inactive: RPMI-8226 leukemia 10.6% | SK-OV-3 ovarian 22% | T-47D breast 27.1%

O=C(NN1C(=O)/C(=C/C=C/c2ccc([N+](=O)[O-])o2)SC1=S)c1ccncc1
active: SR leukemia -24.7% | RPMI-8226 leukemia -28.4% | OVCAR-8 ovarian -37.2% | OVCAR-5 ovarian -98.9% | OVCAR-4 ovarian -97.6% | SK-OV-3 ovarian -99% | IGROV1 ovarian -94.9% | OVCAR-3 ovarian -100% | HS 578T breast -11% | NCI/ADR-RES ovarian -4.3% | T-47D breast -59.4% | BT-549 breast -91.7% | MDA-MB-435 melanoma -83.7% | SW-620 colon -69.6% | MCF7 breast -53.4% | HCT-116 colon -41.5% | HCC-2998 colon -96.2% | KM12 colon -94.3% | MDA-MB-468 breast -73.9%

CS(=O)(=O)Nc1cncc(-c2ccc3ncnc(NCc4ccccc4)c3c2)c1
inactive: RPMI-8226 leukemia 52% | OVCAR-8 ovarian 49.2% | OVCAR-5 ovarian 42.6% | OVCAR-4 ovarian 44.8% | SK-OV-3 ovarian 67.6% | OVCAR-3 ovarian 33.6% | NCI/ADR-RES ovarian 89% | MDA-MB-435 melanoma 55.1% | SW-620 colon 38.9% | HCT-116 colon 19.1% | HCC-2998 colon 45.9% | KM12 colon 65.5%
active: SR leukemia 6.25% | IGROV1 ovarian 4.57% | HS 578T breast -5.05% | T-47D breast 3.96% | BT-549 breast 2.92% | MCF7 breast 9.82% | MDA-MB-468 breast -34%

COc1c(B(O)O)cccc1-c1nc2ccc3cn[nH]c3c2c2c1CCCC2
active: HS 578T breast -17.9%
inactive: SR leukemia 71.8% | RPMI-8226 leukemia 45.8% | OVCAR-8 ovarian 48.4% | OVCAR-5 ovarian 76.1% | OVCAR-4 ovarian 77.3% | SK-OV-3 ovarian 25.3% | IGROV1 ovarian 57.9% | OVCAR-3 ovarian 57% | NCI/ADR-RES ovarian 65.2% | T-47D breast 70.6% | BT-549 breast 30.7% | MDA-MB-435 melanoma 84.2% | SW-620 colon 53.6% | MCF7 breast 60.5% | HCT-116 colon 28.8% | HCC-2998 colon 86.9% | KM12 colon 62.3% | MDA-MB-468 breast 10.5%
